Mot1-301 SUMO = yeast Mot1-301 growth rescue at high temperature, primary screen, SUMOylation pathway inhibitor project, S. cerevisiae, ATP luminescence, 38.5C | actives 1% (n = 320,000) | S. cerevisiae Mot1-301 growth rescue; percent above DMSO median, 100 means doubled | growth rescue, % at 18.8 µM;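 active means every valid replicate shows activation above 250% relative to neutral control wells; inactive means the rest, any valid replicate at or below 250%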;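 further: OY570 slx delta 5 strain wells were the positive control but not used for scaling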
PfHsp90 yeast 2 = growth inhibition of PfHsp90-expressing yeast, primary screen, antimalarial PfHsp90 inhibitor project, S. cerevisiae, BacTiter-Glo luminescence, single point, set 2. BacTiter-Glo ATP, 48 h; yeast lacking PDR1 and PDR3 efflux regulators. inhibition, % at 9.4 µM. actives 0.32% (n = 310,000);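 active means every replicate shows inhibition above about 80%, whatever the replicate mean, limit read from the data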;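 further: 0% = DMSO neutral controls and 100% = 20 µM radicicol positive controls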
TIM10 inh = growth inhibitors of isogenic TIM10 control yeast, primary screen, counter-screen for tim10-1 yeast inhibitor project, luminescence, uHTS | S. cerevisiae TIM10 strain growth, BacTiter-Glo luminescence, 24 h | inhibition, % at 10 µM | actives 1.4% (n = 330,000) | AID 463195, 2010;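 active means inhibition of 40% or more at the single tested concentration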;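 further: wild-type TIM10 isogenic control strain grown at permissive 25 °C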
tim23-1 inh = growth inhibitors of tim23-1 mutant yeast, primary screen, luminescence, uHTS; inhibition, % at 20 µM; S. cerevisiae tim23-1 growth, BacTiter-Glo luminescence, 24 h; actives 1.3% (n = 330,000);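 active means growth inhibition of the mutant yeast at or above 50%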;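 further: temperature-sensitive mutant grown at 25 °C; plate controls were DMSO-treated mutant yeast for no effect and medium wells lacking yeast for full effect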
tim10-1 inh = growth inhibitors of tim10-1 mutant yeast, primary screen, luminescence, uHTS | S. cerevisiae tim10-1 ts strain growth, BacTiter-Glo, 24 h | inhibition, % at 20 µM | actives 2.2% (n = 330,000);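 active means inhibition of at least 40%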;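 further: mutant grown at 25 °C; 0% = DMSO wells with yeast and 100% = wells holding no yeast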
tim10-1 conf = growth inhibitors of tim10-1 mutant yeast, confirmation, single concentration, luminescence, S. cerevisiae; shares compounds with tim10-1 inh; S. cerevisiae tim10-1 ts strain growth, BacTiter-Glo, 24 h; inhibition, % at 20 µM; actives 56% (n = 7,400);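 active means inhibition of yeast growth at or above a set limit in either of two repeat tests at 20 µM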;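 further: tim10-1 mutant grown at permissive 25 °C to find synthetic lethal compounds; 0% = DMSO yeast wells and 100% = medium wells without yeast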
The depositor's hits bear a star; i = inactive; . = no result given. The list is not random: actives were taken first. Their share in the collection is about 4.4%.

SMILES	Mot1-301 SUMO	PfHsp90 yeast 2	TIM10 inh	tim23-1 inh	tim10-1 inh	tim10-1 conf
CCCSc1nnc(CSc2nc3ccccc3s2)n1-c1ccccc1	3	-1	22	29	44*	33*
Brc1cc(Br)c2ncnc(N3CCCCC3)c2c1	17	-4	2	47	46*	12
COc1ccc(N2CCN(CCCNC(=O)CN3C(=O)COc4ccccc43)CC2)cc1	1	-4	-3	-11	-7	.
CC1CCN(C(=O)c2ccc3c(c2NCCO)C(=O)c2ccccc2C3=O)CC1	71	.	22	40	42*	28
Cc1ccc(-c2c(C)cc3oc(=O)cc(-c4ccccc4)c3c2C)cc1	.	5	-7	30	3	.
CC(=O)NCC1CCCN(C(=O)c2ccc(OC3CCN(Cc4ccccn4)CC3)cc2)C1 (centres undefined)	.	-43	3	12	6	.
COc1cc(C)c(Br)cc1S(=O)(=O)NCc1cccs1	1	-27	32	40	40*	32*
COc1ccc(S(=O)(=O)N(C)c2ccc(C(=O)Nc3ccccc3C(=O)N3CCOCC3)cc2)cc1OC	-2	9	14	7	12	.
CCN(CC(=O)Nc1ccc(NC(C)=O)cc1)C(=O)c1cccc(-n2cccc2)c1	153	.	-11	-8	-2	.
O=C(O)c1ccc(N2C(=O)C3C4c5ccccc5C(Br)(c5ccccc54)C3C2=O)cc1 (centres undefined)	94	29	-6	20	18	.
O=C(COC(=O)c1cccc(S(=O)(=O)N2CCc3ccccc3C2)c1)NCc1ccco1	.	12	1	3	41*	12
CC(C)Oc1ccc(CNC(=O)c2cc(S(=O)(=O)N3CCOCC3)cn2C)cc1	5	2	7	9	12	.
CCn1c(SCc2cccc(C)c2)nnc1-c1ccc(C)cc1	135	.	22	44	47*	30*
COc1cccc(N2C(=O)CC(N3CCN(S(=O)(=O)c4ccccc4[N+](=O)[O-])CC3)C2=O)c1 (centres undefined)	.	3	.	.	.	.
S=C(NCCc1ccccc1)Nc1ccc(Cl)cc1	1	19	21	36	11	.
Cc1ccc(C(=O)O/N=C(\N)c2cccc([N+](=O)[O-])c2)cc1	-15	4	39	25	52*	72*
C=CC[C@@H](CC(=O)OC(C)(C)C)C(=O)OC[C@H]1CCCN1C(=O)[C@@H](CC=C)CC(=O)NCCO	-16	10	2	8	-2	.
COc1ccc(Cl)cc1C(=O)O/N=C(\N)c1ccncc1	-1	2	3	6	13	.
O=C(COC(=O)c1ccc([N+](=O)[O-])s1)NNC(=O)c1ccccc1	7	.	16	27	7	.
CC(=O)N1CCOc2ccc(S(=O)(=O)N3CCN(c4cc(C)ccc4C)CC3)cc21	-4	8	15	34	43*	34*
Cc1ccc(-n2nc3cc(C)c(N)cc3n2)cc1	-18	-8	24	21	41*	20
CC(C)OCCCn1c(=S)[nH]c2ccc(N3CCOCC3)cc2c1=O	.	.	15	7	45*	6
N/C(=N\OC(=O)c1cccc2ccccc12)c1ccncc1	7	-22	29	28	49*	40*
COCCNC(=O)/C(C#N)=C/c1cccc(NC(=O)c2ccccc2Cl)c1	-11	11	27	31	38	.
Cc1sc(N)nc1-c1c(C)n(C)c2ccccc12	17	-9	6	5	68*	-9
SMILES	Mot1-301 SUMO	PfHsp90 yeast 2	TIM10 inh	tim23-1 inh	tim10-1 inh	tim10-1 conf
Cc1ccccc1NC(=S)NCCC(c1ccccc1)c1ccccc1	-14	23	17	22	18	.
COc1ccc(CN(C)S(=O)(=O)c2nnc(NC(=O)c3ccccc3OC)s2)cc1OC	-5	-7	7	0	10	.
CC1(C)CC(=O)/C(=C(\O)c2ccccc2)C(=NCCc2ccccc2)C1	-15	17	13	35	45*	28
COC(=O)c1sc(NC(=O)c2c(OC)cccc2OC)c(C#N)c1C	68	-4	8	-4	3	.
CCN(CC(=O)NCc1cccs1)C(=O)/C=C/c1ccc(OC)c(OC)c1	4	40	-8	-13	-21	.
CCN(CC)c1ccc(-c2nnc(SCC(=O)Nc3ccccc3C#N)n2-c2ccccc2)cc1	.	1	20	30	42*	20
S=C(N/N=C/c1cccc2ccccc12)Nc1cccc(Cl)c1	0	-2	-2	27	43*	37*
CCOC(=O)C1=C(COC(=O)C2CC(=O)N(CCc3ccccc3)C2)NC(=O)NC1C (centres undefined)	12	5	1	7	14	.
Cc1nn(Cc2ccc(C(=O)Nc3ccccc3F)cc2)c(C)c1Cl	-20	-5	11	11	41*	26
O=C(CSCc1ccccc1Cl)Nc1ccc(C(=O)O)cc1	-5	-24	5	-3	0	.
COc1ccccc1/C(C)=N/NC(=S)NCc1ccccc1	151	-1	26	49	47*	14
CC(C)[C@H](NC(=O)c1ccccc1)C(=O)Nc1ccc2c(c1)OCO2	.	8	-6	12	9	.
O=C(CN1CCN(C(c2ccccc2)c2ccccc2)CC1)N1CCOCC1	26	-18	2	9	-4	.
CCOc1ccccc1NC(=O)COC(=O)c1cc[n+]([O-])cc1	73	-1	-1	3	11	.
Cc1[nH]n(-c2ccccc2)c(=O)c1C(c1cccc([N+](=O)[O-])c1O)c1c(C)[nH]n(-c2ccccc2)c1=O	47	4	7	33	42*	23
CN1CCc2c(n(CC(O)CN3C(=O)c4ccccc4S3(=O)=O)c3ccccc23)C1=O (centres undefined)	.	-6	.	.	.	.
COc1ccccc1NC(=O)C1CCCN(S(=O)(=O)c2ccc3c(c2)CC(C)N3C(C)=O)C1 (centres undefined)	9	20	8	24	13	.
CC(C)(C)OC(=O)N1CCC[C@H]1c1nnc(SCc2ccc(Cl)cc2Cl)o1	358	-22	19	38	40*	18
O=C(NCC(c1cccs1)N1CCOCC1)c1cc([N+](=O)[O-])cc([N+](=O)[O-])c1 (centres undefined)	-10	20	-3	19	42*	13
Clc1ccc(Cn2c(/C=C/c3ccco3)nc3ccccc32)cc1	11	8	31	45	48*	40*
CN=C1S/C(=C\c2ccc(O)c(OC)c2)C(=O)N1C	32	.	27	31	31	.
Cc1c(Cl)c([N+](=O)[O-])nn1Cc1ccc(C(=O)Nc2ccc(Cl)cn2)o1	-22	-34	38	42	47*	34*
